Screening data (PubChem)
Pf growth 48h – P. falciparum growth inhibition at 48 hours (one generation). 310,000 tested, 5.9% active. Potency, µM (doses to about 28.7 µM), actives largely listed as inhibitors. P. falciparum luciferase growth in erythrocytes, 48 h
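Here the parasites carry a stable luciferase gene and grow inside erythrocytes in Albumax-based RPMI medium with compound for one erythrocytic cycle. Activity is scored as loss of luminescent signal.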
Sm TGR inh – blocks Schistosoma mansoni thioredoxin glutathione reductase. Q962Y6. purified TGR, DTNB reduction, TNB absorbance 405 nm. Potency, µM (top dose mostly 114 µM), most hits filed as inhibitors. 360,000 tested, 3% active; also: nearly all actives have a fitted effect of over 60% in size
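TGR 20 nM + NADPH 100 uM (dispensed conc.), cpd preinc 15 min RT; start with NADPH (500 uM addition) then DTNB (15 mM addition). Kinetic TNB absorbance, 405 nm filter. Four-parameter Hill fit across titration.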
HCMV inh – blocks human cytomegalovirus replication; HFF cells, HCMV-luciferase reporter, 72 h; stronger effect = lower value; activity change, negative = inhibition, % at 57.5 µM; 410,000 tested, 4.5% active; AID 1259415; in the data active = activity change below about -60%; inconclusive = no clear call, values can overlap the other calls; inactive = above about -39%
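Two compound doses tested in HFFs infected with HCMV-luciferase, MOI 1 PFU/cell, 72 h at 37C. Lysate luminescence read with OneGlo; data normalized against buffer-only and 10uM Salinomycin inhibitor controls.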
Pf growth 96h – P. falciparum growth inhibition at 96 hour, primary screen for plastid delayed-death inhibitors | AID 504834 | P. falciparum luciferase reporter growth, 96 h | 320,000 tested, 6.9% active | Potency, µM (highest dose often 28.7 µM), actives largely listed as inhibitors
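96 h incubation, 37 C, 5% CO2, of luciferase-reporter P. falciparum-infected RBCs (2% hematocrit, 0.05% parasitemia final) with test compounds; endpoint luminescence.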
Giardia FBPA inh – blocks Giardia fructose-bisphosphate aldolase activity. AID 2451. purified Giardia FBPA. 290,000 tested, 0.71% active. A8B2U2. Potency, µM (doses to about 59.6 µM), most hits filed as inhibitors; also: nearly all actives have a fitted effect of over 55% in size
Target sequence (A8B2U2 whole entry, looked up): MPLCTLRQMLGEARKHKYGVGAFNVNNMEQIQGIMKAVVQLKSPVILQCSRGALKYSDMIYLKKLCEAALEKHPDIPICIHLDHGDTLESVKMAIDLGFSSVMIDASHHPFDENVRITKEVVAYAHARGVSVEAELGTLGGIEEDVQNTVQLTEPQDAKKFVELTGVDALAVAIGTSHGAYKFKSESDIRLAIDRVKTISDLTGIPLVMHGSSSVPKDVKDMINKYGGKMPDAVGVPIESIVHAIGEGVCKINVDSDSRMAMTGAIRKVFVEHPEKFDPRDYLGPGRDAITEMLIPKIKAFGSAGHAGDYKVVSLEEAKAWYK
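Giardia FBPA (40 nM reagent) was preincubated 10 min at RT with compound (up to 57.5 uM final), then substrate plus GAPDH/TPI/NAD/arsenate coupling system with diaphorase/resazurin was added; resorufin fluorescence (525/598 nm) was read after 20 min.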
Hits are given with their value; i = inactive; ? = inconclusive; nt = no result shown; [ ] = dose if it differs, or a comment. Only some compounds are listed: those with a hit (about 14% of all), similar ones and a draw of the others. Unless noted, calls follow the shape of the dose curve; as a rule, active = well fitted curve in the direction sought with a large enough effect; inconclusive = small, poorly fitted or top-dose-only effect, or another doubt; inactive = no such curve, though single readings can be large; an effect the other way counts as inactive or inconclusive.

SMILES	Pf growth 48h	Sm TGR inh	HCMV inh	Pf growth 96h	Giardia FBPA inh
Cc1ccc(Nc2nnc(SCC(=O)c3ccc(Br)s3)s2)c(C)c1	i	i	i	1.04µM	i
COc1ccc(C=C2C=C(C(C)(C)C)C(=O)C(C(C)(C)C)=C2)cc1OC	?	4.5µM	-99	i	i
Cc1ccccc1NC(=O)Cn1nnc(C(=O)NCc2ccco2)c1N	i	i	i	i	i
COC(=O)c1ccc(CSc2nnnn2C)o1	i	i	i	?	i
O=C(Nc1ccc(Cl)cc1C(=O)N1CCOCC1)c1cccc([N+](=O)[O-])c1	i	i	i	?	i
COC(=O)c1cc2c(c3c4ccccc4n(S(=O)(=O)c4ccccc4)c13)C(=O)N(Cc1ccc(N(C)C)cc1)C2	nt	nt	i	nt	nt
CCOc1cccc(N2C(=O)CC(NNC(=O)c3ccc(Br)o3)C2=O)c1 (centres undefined)	i	25.1µM	i	i	i
COc1cc(CNCCc2ccccc2)cc(Cl)c1OCc1ccccc1	8.3µM	i	i	i	i
CC(=O)c1ccc(NC(=O)CCOc2cc(C)ccc2C)cc1	i	i	i	i	i
O=Nc1c(O)n(Cc2ccc(Cl)cc2Cl)c2ccccc12	?	i	?	8.28µM	i
CCCCNc1nnc(SCC(=O)c2c[nH]c3ccccc23)s1	10µM	i	i	8.3µM	i
COc1ccccc1NC(=O)c1ccc(NC(=O)COC(=O)C(C)C)cc1	7.38µM	31.6µM	i	6.57µM	i
Cc1ccc(OCC(=O)c2cc(C)n(-c3cc(C)on3)c2C)c([N+](=O)[O-])n1	?	?	i	?	nt
Fc1ccc(-c2ccnc3nc(N4CCOCC4)nn23)cc1	i	i	i	?	i
COc1ccc(-c2cccc(NC(=O)c3cccs3)c2)nn1	9.3µM	i	i	7.4µM	nt
c1ccc(-c2nc3nonc3nc2-c2ccccc2)cc1	11.7µM	?	-78.0	i	?
CC(C)N(C(=O)N1CCN(c2ccnc3cc(Cl)ccc23)CC1)C(C)C	8.3µM	i	-90	8.3µM	i
COc1ccc(S(=O)(=O)N2CCN(C(=O)c3cc(C4CC4)nn3-c3ccccc3)CC2)cc1OC	nt	nt	i	nt	nt
CCOC(=O)N1CCC(NC(=O)CCC(=O)N2CCOc3ccc(Cl)cc32)CC1	i	i	i	i	i
CCc1ccc2oc(=O)cc(CN3CCCCC3)c2c1	12µM	i	i	5.2µM	i
O=c1c(NCCc2ccccc2)c(-c2ccccc2)c1=O	2.1µM	i	i	i	i
CC1CCC2C(=O)N3C(CCC(C)[C@@H]3c3cccc(N4CCOCC4)c3)C(=O)N2C1c1cccc(Br)c1 (some centres undefined)	nt	nt	nt	nt	i[12.9 µM]
O=c1c2ccc(F)cc2sn1-c1ccccc1	nt	nt	i	nt	nt
CC1CN=C(NS(=O)(=O)c2ccccc2)N1 (centres undefined)	nt	nt	i	nt	nt
CCCCC[C@H](O)/C=C/C=C\CCCCCCCCCC(=O)O	nt	nt	nt	nt	i
SMILES	Pf growth 48h	Sm TGR inh	HCMV inh	Pf growth 96h	Giardia FBPA inh
O=C(Nc1ncc(Cc2ccccc2Cl)s1)C1=NCCN1	i	i	?	?	i
CCN(CC)S(=O)(=O)c1cccc(N2CC(O)=C(c3ccccc3)C2=N)c1	2.62µM	i	i	2.62µM	i
Cc1nnsc1C(=O)NC1CCCc2c1cnn2-c1ccc(C(C)(C)C)cc1 (centres undefined)	?	i	-76	?	i
CCCCNC(=S)N(C)/N=C/c1sc(N2CCCCC2)nc1-c1cccs1	10µM	i	nt	12µM	i
Cc1nc(C(=O)N/N=C/c2[nH]ncc2Br)cs1	1.7µM	i	i	1.5µM	i
COc1ccc(C2C(C(=O)c3sc(C)nc3C)=C(O)C(=O)N2CCN(C)C)cc1OC (centres undefined)	i	i	i	nt	i
COc1ccc(-n2c(SCC(=O)NNC(=O)c3ccc(C)cc3)nnc2-c2ccncc2)cc1	i	i	i	i	i
COc1ccc2c(c1)C(=NN)c1cc(OC)ccc1-2	?	i	-87	i	nt
